Screening data: PubChem BioAssay, National Center for Advancing Translational Sciences (NCATS)
Shiga inhibitor = Shiga toxin inhibition | Vero cells, Shiga toxin protein synthesis inhibition reporter | inhibition, % at 38.7 µM | 9.2% of 290,000 active | AID 2315; in the data active = inhibition mostly above about 28%, no sharp cut-off; inactive = mostly below about 43%; note: 0% is about no effect
Pf growth 96h = P. falciparum growth inhibition at 96 hours | Potency, µM (series often up to 28.7 µM), for the others: at the highest dose activity change, negative = inhibition, hits mostly inhibitors | P. falciparum luciferase reporter growth, 96 h | 6.9% of 320,000 active; note: potency is the fitted concentration of half-maximal effect; % is set by controls: 0 for no effect and ±100 for the full control effect
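Cell-based qHTS: luciferase-tagged P. falciparum in erythrocytes (2% hematocrit, 0.05% parasitemia final) incubated with compounds for 96 hours, 37 C, 5% CO2; luciferase detection reagent then added and luminescence measured.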
AMA1 RON2 block = inhibitors of Plasmodium falciparum AMA1-RON2 interaction; AlphaScreen AMA1-biotinylated RON2 peptide binding; Potency, µM (titrated, usually from 58.2 µM), inactives show at the top dose activity change, negative = inhibition, hits mostly inhibitors; 0.2% of 360,000 active; AID 720542;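 note: potency is the fitted concentration of half-maximal effect; 0% = vehicle wells and -100% = peptide control; nearly all actives have a fitted effect of over 45% in size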
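AMA1 (3D7) with his tag at 25 nM final met compounds first, then biotinylated RON2 peptide at 25 nM; detection used donor plus acceptor beads, 10 µg/mL apiece, read by AlphaScreen after 30 min at room temperature.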
Pf growth 48h = inhibits P. falciparum growth in the first generation, 48 h | P. falciparum luciferase growth in erythrocytes, 48 h | Potency, µM (highest dose often 28.7 µM), inactives show at the highest dose activity change, negative = inhibition, most hits filed as inhibitors | 5.9% of 310,000 active; note: potency is the fitted concentration of half-maximal effect; % is set by controls: 0 for no effect and ±100 for the full control effect
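Erythrocytes infected with P. falciparum carrying an integrated firefly luciferase reporter (2% hematocrit, 0.1% parasitemia final) were exposed to compounds in RPMI 1640 with 0.5% Albumax at 37 C, 5% CO2. Growth inhibition was scored as reduced luminescence.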
SARS PLP yeast = blocks SARS-CoV papain-like protease in a yeast assay; S. cerevisiae expressing SARS-CoV PLpro, growth rescue; Potency, µM (top dose mostly 32.9 µM), without a hit: at the top dose activity, positive = growth rescue, actives largely listed as activators; 0.19% of 330,000 active; AID 485353; calls by dose curve; note: potency is the fitted concentration of half-maximal effect; 0% is about no effect; nearly all actives have a fitted effect of over 55% in size
Cycloheximide cs = affects cycloheximide protein synthesis inhibition readout, counter-screen; 12% of 300,000 active; max response, %; cell reporter, cycloheximide protein synthesis inhibition counterscreen; in the data active = max response mostly above about 13%, no sharp cut-off; inactive = mostly below about 14%; note: read at 38.3 µM for the half of the compounds with a filed dose; 0% is about no effect
Active calls of the source: *; ? = inconclusive; . = not tested or not shown; + = active, no number; ! = a repeat was not active; [ ] = another dose, or the depositor's remark. In the library only some 19% were active in any assay of this set; here they are far more common. Unless noted, calls come from the whole dose curve; as a rule, active = well fitted curve in the direction sought with a large enough effect; inconclusive = small, poorly fitted or top-dose-only effect, or another doubt; inactive = no such curve, though single readings can be large; an effect the other way counts as inactive or inconclusive.

SMILES	Shiga inhibitor	Pf growth 96h	AMA1 RON2 block	Pf growth 48h	SARS PLP yeast	Cycloheximide cs
O=C(NCCc1ccccc1)c1ccccc1[N+](=O)[O-]	44*	?	10%	43%	0%	22*
CN(C)C(=O)c1cc(C(=O)c2ccc(F)cc2Cl)c[nH]1	73*	51%	15%	.	2%	50*
NS(=O)(=O)c1ccc(CCNC(=O)c2ccccc2[N+](=O)[O-])cc1	-4	55%	3%[2.32 µM]	4%	1%	-2
c1cncc(-c2nc3cc(Cc4ccc5oc(-c6cccnc6)nc5c4)ccc3o2)c1	17	?	.	13%	6%	14
CSc1nc2ncncc2[nH]1	.	.	-5%	.	.	.
CCN(CC)Cc1c(O)ccc2occ(C(=O)c3ccc(OC)cc3)c12	19	?	-5%	-16%	-14%	15*
CCOCCCN1CN(S(=O)(=O)c2ccc(Cl)cc2)c2nc3ccccc3nc21	8	?	2%	-11%	-11%	-2
C[C@]12c3[nH]c4ccc(Cl)cc4c3CCN1C(=O)[C@@H](CC(=O)NCc1ccco1)C[C@@H]2C(=O)N1CCCCC1	.	.	?	.	11%	.
Cn1c2ccccc2c2cc(/C=N/NC(=O)c3cc(O)ccc3O)ccc21	18	?	-28%	?	-6%	12*
O=C(Nc1ccc(C(=O)N2CCCCC2)cc1)[C@H]1O[C@@H](n2ccc(=O)[nH]c2=O)[C@H](O)[C@@H]1O	.	.	19%	.	.	.
Cc1ccc(N2C(=O)c3ccc(C(=O)N4CCN(Cc5ccccc5)CC4)cc3C2=O)cc1	-5	12%	9%	4%	0%	2
COCCCN(C(=O)Cc1ccc(S(=O)(=O)N2CCOCC2)s1)c1c(N)n(Cc2ccccc2)c(=O)[nH]c1=O	.	.	-1%	.	.	.
Cc1ccn2c(-c3csc(NCc4ccccc4)n3)c(C)nc2c1	11	8%	-28%	13µM*	19%	17
Fc1c(F)c(-n2nnc3ccccc32)c(F)c(F)c1Cl	-22	32%	7%	7%	1%	-6
COc1ccc(CNC(=O)c2cc(-c3ccco3)on2)cc1	11	0%	-4%	?	2%	9
C/C(=N\NC(=O)c1cccc([N+](=O)[O-])c1)c1cccs1	39*	36%	65%	64%	-1%	13
O=C(CNC(=S)N(Cc1ccccc1)Cc1cccs1)NCc1ccc(F)cc1	20	?	-25%	?	-6%	-1
CC(OC(=O)C1CCN(c2ccc(C(F)(F)F)cn2)CC1)C(=O)Nc1cccc([N+](=O)[O-])c1 (configuration not stated)	.	?	-21%	12µM*	-5%	.
Cc1cccc(-c2nnc(SCC(=O)Nc3cc(C)on3)n2C)c1	-8	8%	3%	3%	0%	1
CCCn1c(SCC(=O)N2CCCC2)nc2c1c(=O)n(C)c(=O)n2C	-8	1.2µM*	12%	-20%	9%	4
Cn1cccc1/C=N/NC(=O)c1cccs1	74*	40%	-4%	80%	-7%	42*
O=S(=O)(NCC(c1cccnc1)N1CCN(c2ccccc2F)CC1)c1cccs1 (configuration not stated)	12	?	9%	13µM*	-3%	6
O=C(N/N=C/c1ccco1)c1cccc(N2CCCC2=O)c1	+	62%	4%	85%	-7%	29*
O=C(COc1ccc(F)cc1Br)Nc1ccccc1N1CCOCC1	.	?	-8%	10µM*	-4%	.
O=C(CSc1nc2ccccc2[nH]1)NCc1ccc2c(c1)OCO2	-1	4.1µM*	-15%	16%	-4%	-5
SMILES	Shiga inhibitor	Pf growth 96h	AMA1 RON2 block	Pf growth 48h	SARS PLP yeast	Cycloheximide cs
O=C(Nc1ccc2oc(=O)ccc2c1)c1ccco1	31*	-3%	2%	58%	-8%	22*
COc1ccc(C2/C=C\CN(C(=O)c3ccccc3)C(C)C(=O)N2Cc2ccc(F)cc2)cc1 (configuration not stated)	-14	.	.	.	.	0
COc1ccc(C2N=C(N)N=C(N)N2c2ccccc2OC)cc1OC (configuration not stated)	-15	?	-3%	-12%	3%	-3
O=C(Nc1ccc(F)cc1)c1ccccc1NS(=O)(=O)N1CCCC1	30	?	5%	?	-2%	8
COc1ccc(-c2noc(CCCc3ccccc3)n2)cc1OC	21	13%	10%	14%	-11%	12*
NNC(=O)c1ccc(COc2ccc3ccccc3c2)o1	34*	?	63%	-6%	0%	19*
O=C(Cc1ccc([N+](=O)[O-])cc1)Nc1ccc(Cl)cc1	19	4%	4%	10µM*	-2%	1
COc1ccc(Cn2cc(CN3CC(N4CC=CC4)CS3(=O)=O)nn2)cc1 (configuration not stated)	.	.	-4%	.	.	.
CC1(C)OC(=O)NC1=O	.	-12%	.	-6%	.	.
C/C(N)=C(/C#N)C(=O)CSc1nnnn1-c1ccc(C)cc1	50	?	0%	12%	0%	36*
CCCOC(=S)NC(=O)c1sc2ccccc2c1Cl	63*	?	28%	43%	-3%	40*
O=C(NCCc1cccs1)c1ccc(Cl)cc1	35*	21%	-3%	92%	-2%	20*
COc1ccc(OC)c(NC(=O)c2cccnc2Sc2ccccc2)c1	-16	17%	-2%	18%	26%	-2
O=C(CSc1nnc(-c2cccnc2)o1)Nc1ccccc1F	.	214%	-10%	96%	1%	.
Cc1ccc(/C(N)=N/OC(=O)c2ccc(F)cc2)cc1	91*	?	0%	-47%	-41%	49*
Cc1nnc(NC(=O)Nc2cccc(Cl)c2)s1	80*	-23%	-5%	?	-8%	51*
Cc1ccc(OCCCCn2ccnc2)c(Cl)c1	40*	10%	-7%	?	-3%	27*
CC(=O)NC(CC(=O)NCCc1ccccc1)c1ccccc1 (configuration not stated)	-2	-11%	-12%	14%	-3%	6
Cc1ccc(N(CC(=O)NC(C)(C)C)C(=O)CNC(=O)c2cccs2)c(C)c1	2	20%	4%	8.3µM*	0%	-2
CCO[C@@H]1OC(C(=O)N2CCCCCCC2)=C[C@H](c2cn(C(C)=O)c3ccccc23)[C@H]1CCCO	-18	10µM*	9%	?	1%	1
